Measured values published in the supplement of paper PMC9477273.

These molecules were tested on DRIVER-selected RNA biosensor (aptazyme) pool (assay: maximum fold change of ribozyme cleavage across biosensor pool versus no-compound control; higher = stronger biosensor response (ligand inhibits cleavage)). Conditions: 10 µM.
Description: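 CleaveSeq: a pool of resynthesized hammerhead-ribozyme RNA biosensors (sTRSV scaffold with randomized loops, 1,730 sequences) was T7-transcribed at 37 °C for 15-30 min with a single compound at 10 µM. Cleaved and uncleaved products were counted by NGS, and fold change of cleavage was computed against the DMSO-only condition. The value is the maximum fold change of cleavage over all biosensors in the pool. About 255 compounds were tested individually.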

Row | SMILES | maximum fold change
1 | Cc1c[n+]([O-])n(-c2ccc(C(=O)O)cc2)n1 | 2.15
2 | O=c1c2cccnc2n(Cc2ccc(Cl)cc2)c(=O)n1CCc1ccccc1 | 2.13
3 | O=C(NCc1ccc2c(c1)OCO2)c1cc(-c2ccc(Cl)cc2)n[nH]1 | 3.13
4 | CC(=O)c1c(C)[nH]c2ccccc2c1=O | 2.03
5 | COc1ccccc1/C=C1N=C(c2ccc(Cl)c(Cl)c2)OC1=O | 3.36
6 | C=CCNC(=O)/C(C#N)=C/c1c(Oc2ccccc2)nc2ccccn2c1=O | 9.03
7 | CCOC(=O)c1cnc2c(OC)cccc2c1NCCCN(CC)CC | 6.68
8 | CC(=O)N1C(=N)S/C(=C/c2cc3ccc(C)cc3nc2O)C1=O | 7.51
9 | CC1=C(c2ccc(C)cc2)S(=O)(=O)N=C1NCCCN1CCc2ccccc2C1 | 3.69
10 | O=C(Cn1ncc2c1-c1ccccc1OC2)N1CCC(Cc2ccccc2)CC1 | 3.52
11 | COc1ccc(C(=O)/C=C2\Nc3ccc(C(=O)NCc4cccc(OC)c4)cc3NC2=O)cc1 | 7.89
12 | Cc1nn2c(-c3ccncc3)nnc2c2ccccc12 | 10.8
13 | COc1ccc(C(=O)Cc2cc3cccc(OC)c3oc2=O)cc1 | 1.82
14 | CCN(Cc1ccccc1)Cc1csc(C)c1C | 3.07
15 | Cc1ccc(OCC(=O)N(Cc2ccccc2F)C2CCS(=O)(=O)C2)cc1C (stereo not given) | 2.91
16 | Cc1ccc(C)c(Cn2c(C)c(CNCCCN3CCCC3=O)c(C(=O)O)c2C)c1 | 2.12
17 | CN(C)CCNC(=O)CCn1c(=O)c2cccn2c2cccnc21 | 3.34
18 | CCOc1ccc(CCNC(=O)CCn2c(=O)c3cccn3c3cccnc32)cc1OCC | 2.67
19 | CC1(C)CC(=O)C(=Cc2c[nH]c3ccccc23)C(=O)C1 | 2.44
20 | COc1cc(CNc2ncc(-c3ccccc3)n2C)cc(OC)c1OC | 1.75

Row | SMILES | maximum fold change
21 | Cc1ccc2c(CNC3CCC(C)CC3)c(C(=O)O)n(Cc3ccccc3F)c2c1 (stereo not given) | 2.5
22 | Cc1cc(NC(=O)CSc2nnc(-c3ccc(C)c(C)c3)o2)no1 | 2.25
23 | Cc1ccc(C)c(Cn2c(C)c(CNCc3ccc(Cl)cc3)c(C(=O)O)c2C)c1 | 2.54
24 | N#C/C(=Cc1c(Oc2ccc(cc2)C)nc2n(c1=O)cccc2)/C(=O)OC | 5.19
25 | O=c1oc2cc(O)ccc2c2ccccc12 | 2.57
26 | Clc1ccc2nc3c4ccccc4cnn3c2c1 | 3.12
27 | COCCNC(=S)NCc1ccc2[nH]c(C)cc2c1 | 2.32
28 | CC(C)CCNC(=O)Cn1c2c(c(-c3ccccc3Cl)cc1=O)CCC2 | 2.06
29 | Cc1c(C(=O)Nc2ccncc2)sc2nc(-c3ccccc3)cn12 | 3.12
30 | COc1ccc(CCn2c(SCC(=O)Nc3cc(C)n[nH]3)nc3ncccc3c2=O)cc1OC | 11.2
31 | CCOc1ccc(S(=O)(=O)N2CCN(Cc3ccccc3)CC2)c2cccnc12 | 5.08
32 | COCCNC(=O)c1ccc(CS(=O)Cc2ccc(Cl)cc2)o1 (stereo not given) | 3.58
33 | COc1ccc(/C=c2\s/c(=C/C(=O)c3ccc(C)cc3)[nH]c2=O)cc1OC | 2.47
34 | CCCN(CCC)CCCNS(=O)(=O)c1ccc(OCC)c2ncccc12 | 2.96
35 | O=C(NCc1cccc(Cl)c1)c1cnc2ccccn2c1=O | 7.03
36 | COc1ccc(cc1C1=N/C(=CNc2ccccn2)/C(=O)O1)Cl | 6.85
37 | CCOCCCNC(=O)/C(C#N)=C/c1c(Oc2ccc(Br)cc2)nc2ccccn2c1=O | 3.31
38 | NC(=O)c1nc2n(c1N)CCCCC2 | 2.43
39 | COc1ccc(C=C2C(=O)c3ccccc3C2=O)c(C)c1 | 2.53
40 | c1ccc(-c2nc3cc(Oc4ccc5[nH]c(-c6ccccn6)nc5c4)ccc3[nH]2)nc1 | 2.66
